Assay outcomes as filed in PubChem BioAssay.
Gal4-VP16 FLuc: VP16 counterscreen qHTS for inhibitors of ROR gamma transcriptional activity; AID 2546, 2010; hit rate 3.5% among 310,000; Potency, µM (top dose mostly 53.6 µM), inactives show top-dose activity, negative = inhibition, most hits filed as inhibitors; Drosophila S2 Gal4-VP16 UAS-luciferase, luminescence, 20 h;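 also: Gal4-VP16 expression switched on by copper sulfate through the metallothionein promoter; potency is read from the fitted curve at half-maximal effect; % is scaled to controls: 0 for no effect and ±100 for the full control effect; nearly all actives have a fitted effect of over 50% in size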
RORg inh: qHTS for inhibitors of ROR gamma transcriptional activity | Nuclear receptor ROR-gamma (Mus musculus), P51450 | Drosophila S2 Gal4-RORgamma UAS-luciferase reporter, 20 h | Potency, µM (series often up to 53.6 µM), without a hit: top-dose activity change, negative = inhibition, most hits filed as inhibitors | hit rate 5.4% among 310,000 | AID 2551, 2010; also: potency is read from the fitted curve at half-maximal effect; % is scaled to controls: 0 for no effect and ±100 for the full control effect; nearly all actives have a fitted effect of over 60% in size
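Luciferase reporter read in Schneider cells carrying Gal4-RORγ (mouse) and UAS-Photinus luciferase; cells given compound 1 h before 700 uM copper sulfate induction, then incubated 20 h at ambient temperature.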
MBNL1-CUG inh: qHTS Assay for Inhibitors of MBNL1-poly(CUG) RNA binding; TR-FRET MBNL1-His/biotin-(CUG)12 binding, 665/545 ratio; Potency, µM (top dose mostly 57.5 µM), inactives show top-dose activity change, negative = inhibition, usual class: inhibitors; hit rate 0.036% among 280,000; AID 2675, 2010; active = well fitted inhibition curve with a large enough effect in the signal ratio, with a control signal flat, not every such curve was filed as active; inconclusive = small, poorly fitted or top-dose-only effect, or effect the other way, or a change in a side signal; inactive = no such curve, though single readings can be large or run the other way; the % refers to the signal ratio; also: potency is read from the fitted curve at half-maximal effect; % is scaled to controls: 0 for no effect and ±100 for the full control effect
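Compound titration spanned 92 nM–58 uM against the MBNL1-His/biotin-(CUG)12 complex. After 60 min at room temperature with 5 nM streptavidin-XL665 and 0.055 ng/ul terbium anti-His, ratiometric 665/545 nm emission (Ex 340 nm) normalized to controls.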
Six1-Eya2 blk: qHTS Assay for Inhibitors of the Six1/Eya2 Interaction | AlphaScreen GST-Six1/His-Eya2 binding, biochemical; stronger effect = lower value | activity change, % (no concentration beside the values) | hit rate 0.56% among 360,000 | AID 651725, 2012; in the data active = activity change below about -65%; inconclusive = mostly about -30% to -63%; also: % is scaled to controls: 0 for no effect and ±100 for the full control effect
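GST-Six1 + His-Eya2 (5X stock: 250/500 nM); Tris pH 8.0, 300 mM NaCl, 0.05% BSA, 0.02% Tween 20; GSH donor/Ni acceptor beads; 1 h 37 °C dark; AlphaScreen readout.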
CtBP-E1A inh: qHTS Assay for Inhibitors of the CtBP/E1A Interaction; activity change, % (test concentration not listed); AlphaScreen GST-E1A/His-CtBP binding, 1536-well; stronger effect = lower value; CtBP / adenovirus E1A interaction (AlphaScreen); AID 651724, 2012; hit rate 0.49% among 340,000; in the data active = activity change below about -65%; inconclusive = mostly about -30% to -63%; also: % is scaled to controls: 0 for no effect and ±100 for the full control effect
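Steps: dispense buffer (Tris pH 8.0, NaCl 300 mM, TCEP 1 mM, BSA, Tween 20); add 5X protein mix (GST-E1A, His-CtBP, 125 nM each); pin 23 nL compound; 2 h at 37 °C, dark; add 5X beads (50 ug/mL); 1 h; read.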
CBFb RUNX1 block: qHTS Assay for Compounds Blocking the Interaction Between CBF-beta and RUNX1 for the Treatment of Acute Myeloid Leukemia; Runt-related transcription factor 1 (Homo sapiens) + Core-binding factor subunit beta …; AlphaScreen CBFb-His/RUNX1-biotin binding, biochemical; Potency, µM (titrated, usually from 59.8 µM), inactives show at the highest dose activity, negative = inhibition, usual class: inhibitors; 230,000 tested, under 10 active; also: % of control where 0% means no effect
Target sequence (Q01196 whole entry, looked up): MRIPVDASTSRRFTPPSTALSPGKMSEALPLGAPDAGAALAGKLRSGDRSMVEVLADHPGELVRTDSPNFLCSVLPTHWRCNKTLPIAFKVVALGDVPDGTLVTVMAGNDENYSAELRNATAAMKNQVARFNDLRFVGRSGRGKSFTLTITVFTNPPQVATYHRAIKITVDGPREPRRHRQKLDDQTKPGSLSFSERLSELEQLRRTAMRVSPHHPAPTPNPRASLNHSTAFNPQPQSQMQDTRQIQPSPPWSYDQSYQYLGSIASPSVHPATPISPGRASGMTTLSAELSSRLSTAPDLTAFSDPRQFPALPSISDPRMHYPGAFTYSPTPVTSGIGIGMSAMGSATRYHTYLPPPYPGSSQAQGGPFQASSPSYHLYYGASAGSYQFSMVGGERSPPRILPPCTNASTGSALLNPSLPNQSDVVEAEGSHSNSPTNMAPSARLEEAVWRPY
Target sequence (Q13951 whole entry, looked up): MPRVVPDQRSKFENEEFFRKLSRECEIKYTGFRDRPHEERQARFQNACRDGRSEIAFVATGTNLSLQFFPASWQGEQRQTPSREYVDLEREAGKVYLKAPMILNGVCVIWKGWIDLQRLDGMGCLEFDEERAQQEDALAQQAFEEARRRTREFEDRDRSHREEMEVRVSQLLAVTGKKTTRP
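CBFb-His/RUNX1-biotin, 30 nM each, preincubated 20 min RT; compound 15 min RT; Ni + streptavidin beads 50 ng each, 90 min RT; AlphaScreen read.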
* hit, by the source's call; ? = inconclusive; . = no result shown; [ ] = remark or other dose. Compounds with a hit are over-represented: about 5.5% of the library has one in this group of screens. Unless noted, calls follow the shape of the dose curve; as a rule, active = well fitted curve in the direction sought with a large enough effect; inconclusive = small, poorly fitted or top-dose-only effect, or another doubt; inactive = no such curve, though single readings can be large; an effect the other way counts as inactive or inconclusive.

SMILES | Gal4-VP16 FLuc | RORg inh | MBNL1-CUG inh | Six1-Eya2 blk | CtBP-E1A inh | CBFb RUNX1 block
CC1=C(C(=O)N(C(C)C)C(C)C)CC(CC(=O)NCCN2CCOCC2)C(=O)N1Cc1ccccc1 (stereo unspecified) | . | . | . | -3 | 3 | .
COCc1c(C(=O)N2CCN(CCOc3ccccc3)CC2)oc2ccccc12 | . | . | . | -1 | -5 | .
CC(=O)N[C@@H](Cc1c[nH]c2ccccc12)C(=O)OCC(=O)Nc1cc(C)on1 | . | . | . | -3 | 1 | .
COc1cccc(/C=C/C(=O)c2cccc([N+](=O)[O-])c2)c1OC | 4%[10 µM] | ? | ? | -1 | -21 | -13%
COc1ccc(N2C(=O)CC(Sc3nc(C)cc(C)c3C#N)C2=O)cc1 (stereo unspecified) | ? | ? | 18% | 3 | 1 | 0%
Cn1nc(-c2ccc(Cl)cc2)c2cc(C(=O)N3CCN(c4ccccc4)CC3)sc21 | 8% | 1% | -6% | 1 | 0 | 0%
CC[C@H](CO)Nc1nc(Nc2cccc(Cl)c2)c2ncn(C(C)C)c2n1 | 3.2µM* | ? | -3% | -6 | -7 | ?
Cc1ccc(C(=O)N/N=C\c2cc3c(cc2Br)OCO3)cn1 | -2% | 0% | -1% | -2 | 8 | .
CC1(C)ON(C2CCCCC2)[C@H]2c3nc4ccccc4n3C[C@H]21 | -1% | 14µM* | 1% | -5 | 1 | .
N#CC(C#N)=C1C=CC=CN1/C(=C\c1ccco1)C(=O)c1ccc(Cl)cc1 | 1.1µM* | 5µM* | 20% | 3 | 3 | 2%
COc1ccc(N2C(=O)C(CN3CCN(C)CC3)C2c2ccccc2)cc1 (stereo unspecified) | -11%[10 µM] | -8% | 5% | -1 | . | 0%
O=C1c2cc([N+](=O)[O-])ccc2-c2cc(Br)c(N=C(NO)C(F)(F)F)cc21 | . | . | . | -21 | -9 | .
Cc1ccc(C)c(-n2c(Cc3cccs3)n[nH]c2=S)c1 | 3.2µM* | 7.1µM* | 3% | -1 | -2 | 3%
CCOc1cc(C2C(C#N)=C(N)OC(C)=C2C(C)=O)cc(Br)c1O (stereo unspecified) | 10% | -14% | 4% | -7 | 3 | -3%
CN(Cc1nccn1C)C(=O)C1CCC(=O)N(Cc2cccc(C(F)(F)F)c2)C1 (stereo unspecified) | 21% | -20% | -10% | 6 | 7 | .
CCS(=O)(=O)Nc1ccc(Cc2ccc(NS(=O)(=O)CC)cc2)cc1 | ? | 1.3µM* | -12% | -1 | 6 | -3%
Cc1[nH]c2ccccc2c1CCNC(=O)c1ccc2c(c1[N+](=O)[O-])C(=O)c1ccccc1C2=O | ? | 10µM* | ? | -73* | 11 | -18%
Cc1ccnc2c1ccc1cccnc12 | . | . | . | -81* | -92* | .
CN(C)c1ncc2nc(CCc3ccccc3)c(=O)n(Cc3cccs3)c2n1 | -13% | 11% | . | . | . | .
O=C(COc1ccc(Cl)cc1Cl)N/N=C/c1ccc(OC2OC(CO)C(O)C(O)C2O)cc1 (stereo unspecified) | 4% | 11µM* | -3% | -10 | . | 0%
CC(C)(C)NC(=O)CN(C(=O)C(=O)Nc1ccc2c(c1)OCCO2)N1CCOCC1 | -16% | -4% | -2% | -10 | 0 | .
CCOc1ccccc1/C=N/N1CCN(Cc2ccccc2)CC1 | -18% | 9% | 8% | -16 | -24 | .
CC1=NN(C(=O)Cn2nc([N+](=O)[O-])cc2C)C(O)(C(F)(F)F)C1 (stereo unspecified) | ? | 10µM* | -4% | 10 | 6 | 3%
O=S(=O)(c1ccccc1)N1CCN(c2cc(-c3ccccc3)nc3ncnn23)CC1 | 5.6µM* | ? | ? | 2 | 8 | 9%
O=C(N/N=C/c1ccco1)c1cc(-c2ccc(Cl)s2)[nH]n1 | 0% | 7% | ? | -10 | -19 | -8%
SMILES | Gal4-VP16 FLuc | RORg inh | MBNL1-CUG inh | Six1-Eya2 blk | CtBP-E1A inh | CBFb RUNX1 block
Cc1cccc(NC(=O)Nc2cccc(C)n2)n1 | 27% | ? | -8% | -7 | -14 | -1%
COc1ccc2c(c1)C(c1ccccc1OC)CC(=O)O2 (stereo unspecified) | 0% | 4% | . | . | . | -4%[89.1 µM]
NC(Cc1ccc(Cl)cc1)c1csc(Nc2cc(NCCCO)ncn2)n1 (stereo unspecified) | . | . | . | -70* | -78* | .
COc1ccc(C(=O)NC(=S)Nc2ccc3oc(=O)ccc3c2)cc1 | -16% | -14% | . | 13 | -6 | -11%
CC(=O)Oc1ccc2nc(/C=C/c3ccccc3)oc(=O)c2c1 | ? | 6.3µM* | ? | 2 | 3 | .
S=C(N/N=C/c1ccc2c(c1)OCO2)NC1CC2CCC1C2 (stereo unspecified) | 3.2µM* | 4.5µM* | -4% | -14 | -2 | 1%
Cc1ccc(NC(=S)Nn2cnnc2)cc1 | -21%[10 µM] | -39% | -5% | -1 | . | 2%
CCOc1cc(/C=N/NC(=O)CN(CCc2ccccc2)S(=O)(=O)c2ccc(NC(C)=O)cc2)ccc1O | 2% | ? | . | -75* | 0 | -6%
COC(=O)[C@@H](NC(=O)N1CCc2nc(-c3ccccc3)c3c(c2C1)CO[C@@H](C)C3)C(C)C | . | . | . | . | . | 5%[13.1 µM]
CC#CC[N+](C)(C)CCCCCCCCCCCC | 7.1µM* | ? | -12% | 4 | 6 | 10%
CCOc1ccc(C=C2SC(=O)N(CCN)C2=O)cc1 | -2% | 0.63µM* | . | . | . | 10%
CC(=O)c1cn(CCOc2ccccc2C)c2ccccc12 | 4.5µM* | ? | -5% | -2 | 8 | .
COc1ccc(NC(=O)c2ccc(Cc3ccc(C)cc3)o2)cc1 | 2% | 29% | 5% | 2 | 0 | -8%
